Assay outcomes (PubChem)
This is a sample that favours compounds with a hit; in the whole collection about 0.41% have one here.
GAA inhib – qHTS Assay for Inhibitors of Human alpha-Glucosidase as a Potential Chaperone Treatment of Pompe Disease | purified human GAA, 4-MU-alpha-glucoside fluorescence | Potency, µM (doses to about 76.9 µM), for the others: top-dose activity change, negative = inhibition, hits mostly inhibitors | 0.005% of 200,000 active;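 note: potency is the fitted concentration of half-maximal effect; plate controls were uninhibited enzyme wells for no effect and no-enzyme background for full effect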
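AC50 values come from Hill fits of compound titrations (up to 77 uM) against 4 nM human enzyme. Substrate 4-methylumbelliferyl-alpha-D-pyranoside at 400 uM, pH 5.0 citrate buffer, 20 min room temperature; fluorescence Ex 365/Em 440 after alkaline stop.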
GLA inh pH 4.5 – qHTS Assay for Inhibitors of Human alpha-Galactosidase at pH 4.5 | purified enzyme, 4-MU-alpha-Gal fluorescence, pH 4.5 | activity change, negative = inhibition, % at 105 µM | 230,000 tested, under 10 active | AID 1467, 2008;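 note: 0% = full activity with enzyme and -100% = basal without enzyme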
aGlu spleen mod – qHTS Assay for Inhibitors and Activators of Human alpha-Glucosidase From Spleen Homogenate; Lysosomal alpha-glucosidase (Homo sapiens), P10253; human spleen homogenate, 4-MU-alpha-glucoside fluorescence; Potency, µM (doses to about 79.9 µM), without a hit: at the highest dose activity change, negative = inhibition, hits mostly inhibitors; 0.006% of 240,000 active; AID 2112, 2009;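 note: potency is the fitted concentration of half-maximal effect; 0% = enzyme with vehicle and -100% = no enzyme basal signal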
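Human spleen homogenate (1 ug) incubated with compounds and 1 mM 4-methylumbelliferyl-alpha-D-glucopyranoside in pH 5.0 citrate/phosphate buffer, 37 C, 40 min. Stopped at pH 10; 4-MU fluorescence (Ex 365/Em 440 nm); AC50 by Hill fit.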
GAA glycogen – qHTS Assay for Inhibitors and Activators of Human alpha-Glucosidase Cleavage of Glycogen. Lysosomal alpha-glucosidase (Homo sapiens), P10253. recombinant GAA, glycogen substrate, Amplex Red glucose oxidase fluorescence. Potency, µM (highest dose often 76.4 µM), for inactives: at the highest dose activity change, negative = inhibition, actives largely listed as inhibitors. 0.38% of 300,000 active;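 note: potency is the fitted concentration of half-maximal effect; 0% = full enzyme reaction and -100% = no-enzyme basal signal; the screen sought inhibitors and activators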
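Recombinant enzyme (4 nM final) with compounds titrated up to 77 uM and bovine liver glycogen (30 ug) in citrate pH 5.0, 0.01% Tween-20, 37 C 40 min. Released glucose detected by Amplex Red/glucose oxidase (Ex 573/Em 610); AC50 from Hill fits.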
GLA spleen mod – qHTS Assay for Inhibitors and Activators of Human alpha-Galactosidase From Spleen Homogenate. AID 2107, 2009. Potency, µM (highest dose often 80 µM), for inactives: at the top dose activity change, negative = inhibition, actives largely listed as inhibitors. 0.008% of 240,000 active. human spleen homogenate, 4MU-alpha-Gal fluorescence, 40 min;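 note: potency is the fitted concentration of half-maximal effect; 0% = enzyme with vehicle and -100% = no enzyme basal signal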
Target sequence (P06280 32-429 limits assumed): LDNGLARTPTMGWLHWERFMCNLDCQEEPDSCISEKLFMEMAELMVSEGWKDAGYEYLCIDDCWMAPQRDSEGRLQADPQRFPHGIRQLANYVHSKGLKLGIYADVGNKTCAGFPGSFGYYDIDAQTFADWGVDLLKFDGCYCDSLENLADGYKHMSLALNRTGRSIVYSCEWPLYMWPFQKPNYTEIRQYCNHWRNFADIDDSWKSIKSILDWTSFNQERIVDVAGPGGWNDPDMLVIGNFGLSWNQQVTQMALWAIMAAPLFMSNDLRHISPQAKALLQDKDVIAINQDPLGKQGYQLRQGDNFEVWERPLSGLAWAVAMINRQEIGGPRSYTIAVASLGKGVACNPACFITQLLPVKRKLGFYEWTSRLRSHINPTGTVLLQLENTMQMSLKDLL
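Human spleen homogenate (1 ug) was the enzyme source, with 4-methylumbelliferyl-alpha-D-galactopyranoside (1 mM final) in pH 5.0 citrate buffer with 0.01% Tween-20. Compounds were titrated; after 40 min at 37C, NaOH/glycine stop, 4-MU fluorescence read; AC50 from Hill fits.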
N370S GC mod – qHTS Assay for Inhibitors and Activators of N370S glucocerebrosidase as a Potential Chaperone Treatment of Gaucher Disease | 0.092% of 330,000 active | N370S GC spleen homogenate, 4MU-glucoside fluorescence | Potency, µM (titrated, usually from 59.4 µM), without a hit: at the top dose activity change, negative = inhibition, usual class: inhibitors | Lysosomal acid glucosylceramidase (Homo sapiens), P04062;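 note: potency is the fitted concentration of half-maximal effect; 0% = full enzyme activity and -100% = no enzyme basal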
Starred values were filed as active, the others as inactive; ? = inconclusive; nt = no result shown; ! = a repeat was not active; [ ] = dose if it differs, or a comment. Calls come from the whole dose curve; as a rule, active = well fitted curve in the direction sought with a large enough effect; inconclusive = small, poorly fitted or top-dose-only effect, or another doubt; inactive = no such curve, though single readings can be large; an effect the other way counts as inactive or inconclusive.

SMILES	GAA inhib	GLA inh pH 4.5	aGlu spleen mod	GAA glycogen	GLA spleen mod	N370S GC mod
COc1ccc(N=C2C(=O)Nc3ccccc32)cc1	5%	-6	1%	?	10%	7%
C[C@@]12CC[C@H]3OC(=O)C=C3C1CC[C@@]13CC(CCC12)[C@](CO)(O[C@H]1O[C@H](CO)[C@@H](O)[C@H](O)[C@H]1O)C3 (stereo partly specified)	nt	nt	nt	nt	nt	18µM*
CCS(=O)(=O)N1Cc2ccccc2CC1C(=O)Nc1cc(S(C)(=O)=O)ccc1Cl (stereo unspecified)	nt	nt	nt	nt	nt	-2%
CCCc1ccc(C(=O)NNc2cccc(C)c2)cc1	nt	-14	-4%	16µM*	2%	26%
O=C1Nc2ccccc2/C1=N\N=C\c1ccc(O)c(O)c1	-14%	0	-14%	6.3µM*	2%	-1%
C#CCOCCOCCOCCNc1nc(N2CCN(C(=O)CCCCCCCCCCNC(=O)[C@@H](CCSC)n3cc(CCO)nn3)CC2)nc(N2CCN(C(=O)CCCCCCCCCCNC(=O)[C@@H]([C@H](C)O)n3cc(C)nn3)CC2)n1	nt	nt	nt	nt	nt	-13%
O=C(/C=C/c1cccc(Br)c1)NC1CCN(Cc2ccccc2)CC1	nt	nt	nt	3%	nt	-17%
O=C(COc1cccc2cccnc12)N/N=C/c1ccccc1O	nt	-4	2%	3%	10%	17%
COc1ccc(NC(=O)c2cccnc2)cc1	nt	nt	nt	15%[76.3 µM]	nt	-5%
Cn1c(-c2cccc([N+](=O)[O-])c2)cnc1NCc1cccc([N+](=O)[O-])c1	-6%	9	-4%	22µM*	1%	-13%
O=C(/C=C/Nc1ccccc1Oc1ccccc1)c1ccco1	-6%	-7	-3%	-10%	-8%	6%
COc1cccc(C(c2c(NC(=O)c3ccccc3)sc(C)c2C)N2CCN(C)CC2)c1 (stereo unspecified)	5%	1	3%	3%	4%	16µM*
NC(=S)N=Nc1ccc(NN=C(N)N)cc1	nt	nt	nt	40µM*	nt	-9%
CCOC(=O)c1c(C)n(C)c2ccc(O)c(CN(C)C)c12	-8%	-5	-13%	25µM*	7%	-4%
O=C(c1ccc(F)cc1)[C@@H]1[C@@H](C(=O)c2ccccc2)[C@@]2(C(=O)Nc3ccccc32)[C@H]2c3ccccc3C=CN12	-2%[15.4 µM]	0	-7%	4%	-7%	-6%
CCN(CC)c1ccc(NC(=S)NC(=O)c2cccs2)cc1	7%	1	5%	14µM*	11%	?
COc1ccc2c(c1)-c1c(sn(-c3ccc(OC)c(OC)c3)c1=S)C(C)(C)N2	-10%	-2	-3%	22µM*	-14%	-3%
Cc1cc(/C=C2/C(=O)NN(c3ccccc3)C2=O)c(C)n1-c1ccc(O)cc1	-4%	-11	-8%	9%	-5%	8.9µM*
CC(C)C(C)NC(=O)CSc1nc2scc(-c3ccco3)c2c(=O)n1-c1ccccc1 (stereo unspecified)	-9%	-1	-19%	9%	-4%	1.1µM*
CCOC(=O)C1=C(c2ccccc2)NC(=O)NC1c1cc(Cl)c(O)c(OC)c1 (stereo unspecified)	-3%	1	-3%	-29%	6%	1%
Cc1cc(Oc2ccc(-c3nnc(-c4ccccc4)o3)cc2[N+](=O)[O-])ccc1Cl	0%	5	-1%	7%	1%	1%
Cc1cc(C)nc(N/N=C/c2ccccc2)n1	5%	nt	-3%	-28%	4%	4%
CC(=O)N1CCN(Cc2nc3cc(NC(=O)c4ccc(F)cc4)ccc3n2C)CC1	13%	3	2%	9%	1%	7%
Oc1ccccc1N=Cc1c(O)ccc2oc3c(c12)CCCC3	nt	-2	3%	5.6µM*	-1%	7%
Cc1ccc(NC(=O)CCS(=O)(=O)c2ccc3c(c2)NC(=O)C(C)S3)cc1Cl (stereo unspecified)	nt	nt	nt	nt	nt	7.9µM*
SMILES	GAA inhib	GLA inh pH 4.5	aGlu spleen mod	GAA glycogen	GLA spleen mod	N370S GC mod
CC1(C)Cc2c(sc3ncn4c(=S)[nH]nc4c23)CO1	-9%	2	6%	28µM*	5%	1%
CC1N(C)c2cccc3cccc(c23)N1C	5%	3	4%	12µM*	9%	1%
COc1cccc(NC(=S)NNC(=O)c2c([N+](=O)[O-])c(C)nn2C)c1	1%	2	-1%	25µM*	-1%	-2%
FC(F)(F)c1cccc(NC(=S)NCc2ccccn2)c1	4%	-1	4%	-3%	0%	7%
Nc1ccc(C(=O)C(=O)c2ccc(N)cc2)cc1	nt	-4	-6%	-7%	-4%	-14%
Cc1cc(NCc2ccccn2)n2ncc(-c3ccccc3)c2n1	-13%	-4	-4%	-8%	0%	5%
Cc1ccc(OCCn2cc(/C(N)=N/O)c3ccccc32)cc1C	-6%	-6	-24%	40µM*	-5%	?
COC(=O)C(N)Cc1ccc(O)cc1 (stereo unspecified)	3%	11	-1%	5%	7%	6%
CC(C)C1Nc2c(O)cc(Cl)c([N+](=O)[O-])c2C2C=CCC21 (stereo unspecified)	15%	-4	-2%	14µM*	-12%	-18%
